Experimental data as given in PubChem BioAssay (NCI).
Compounds without any hit were thinned out: in the full panel of roughly 79,000, 15% have a hit. Active and inactive are the calls of the source. No stated cut-off is given here; in the data, active means growth inhibition above about 70%; inactive means the rest.

Legend:
[1] = NCI Yeast Anticancer Drug Screen. Data for the rad52 strain (AID 147);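 further: 0% = growth of vehicle-treated control cultures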; conditions: S. cerevisiae rad52 mutant growth inhibition, active compounds read high
Method in brief: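 Growth of repair-deficient yeast cells was compared between compound-treated and vehicle-treated cultures to give percent inhibition.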

[2] = NCI Yeast Anticancer Drug Screen. Data for the wt1 strain (AID 149);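 further: 0% = growth of vehicle-treated wt1 cultures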; conditions: S. cerevisiae wt1 strain (SPY 50644) growth inhibition, active compounds read high
Method in brief: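 Compounds are added to wt1 yeast cultures. Growth is then measured. Inhibition is expressed relative to vehicle-treated controls.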

[3] = NCI Yeast Anticancer Drug Screen. Data for the rad50EPP+ strain (AID 151);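 further: 0% = growth of vehicle-treated control cultures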; conditions: S. cerevisiae rad50 mutant strain, active compounds read high
Method in brief: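 Measured: growth inhibition of rad50EPP+ yeast. Reference: vehicle-treated controls. Screen uses strains with defined genetic alterations in DNA damage repair or cell cycle control.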

[4] = NCI Yeast Anticancer Drug Screen. Data for the mgt1 strain (AID 153); conditions: S. cerevisiae mgt1 mutant growth inhibition, active compounds read high
Method in brief: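 Compounds were applied to mgt1 mutant yeast, and growth was then compared against vehicle-treated control cultures to give percent inhibition.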

[5] = NCI Yeast Anticancer Drug Screen. Data for the rad50 strain (AID 155);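 further: 0% = growth of vehicle-only cultures of the same strain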; conditions: S. cerevisiae rad50 strain growth inhibition, active compounds read high
Method in brief: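 Inhibition values express reduced yeast growth in compound-treated cultures relative to vehicle-treated controls.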

[6] = NCI Yeast Anticancer Drug Screen. Data for the mec2-1 strain (AID 157); conditions: S. cerevisiae mec2-1 strain, active compounds read high
Method in brief: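 Compounds were applied to mec2-1 yeast cells. Their growth was then compared with that of vehicle-treated cultures to give growth inhibition.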

[7] = NCI Yeast Anticancer Drug Screen. Data for the rad14 strain (AID 159);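 further: 0% = growth of vehicle-treated control cultures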; conditions: S. cerevisiae rad14 strain growth inhibition, active compounds read high
Method in brief: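 A mutant yeast strain defective in DNA damage repair is treated with compound; inhibition of its growth is scored against untreated, vehicle-exposed cultures.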

[8] = NCI Yeast Anticancer Drug Screen. Data for the sgs1 mgt1 strain (AID 161);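 further: 0% = growth of cultures given vehicle only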; conditions: S. cerevisiae sgs1 mgt1 strain, active compounds read high
Method in brief: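 Growth of a repair-deficient yeast mutant was monitored after compound treatment and expressed as inhibition relative to vehicle-treated cultures.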

[9] = NCI Yeast Anticancer Drug Screen. Data for the CLN2oe strain (AID 163);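 further: 0% = growth of vehicle-only control cultures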; conditions: S. cerevisiae CLN2oe strain, active compounds read high
Method in brief: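 Cells of an engineered yeast line with disturbed cell-cycle regulation are treated with compound. Inhibition of growth is then calculated relative to the vehicle-treated reference.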

[10] = NCI Yeast Anticancer Drug Screen. Data for the cln2 rad14 strain (AID 165);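 further: 0% = growth equal to vehicle treated cultures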; conditions: S. cerevisiae cln2 rad14 strain, active compounds read high
Method in brief: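 Strain: cln2 rad14 yeast, altered in cell cycle control and DNA damage repair. Read-out: growth inhibition vs vehicle.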

[11] = NCI Yeast Anticancer Drug Screen. Data for the bub3 strain (AID 167); conditions: S. cerevisiae bub3 mutant strain, active compounds read high
Method in brief: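 Steps: expose the mutant yeast strain to compound; grow alongside vehicle-treated cultures; measure growth; express inhibition against the vehicle cultures.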

[12] = NCI Yeast Anticancer Drug Screen. Data for the wt2 strain (AID 169);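 further: 0% = growth of vehicle-treated yeast cultures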; conditions: S. cerevisiae wt2 strain growth inhibition, active compounds read high
Method in brief: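 Growth of compound-treated yeast is measured and expressed as inhibition relative to vehicle-only controls.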

[13] = NCI Yeast Anticancer Drug Screen. Data for the mlh1 strain (AID 171);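 further: 0% = growth of vehicle-treated control cultures of the same strain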; conditions: S. cerevisiae mlh1 strain growth inhibition, active compounds read high
Method in brief: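 Test agents were incubated with yeast bearing a defined DNA damage repair or cell cycle control alteration; values are growth inhibition normalised to vehicle-treated cultures.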

[14] = NCI Yeast Anticancer Drug Screen. Data for the sgs1 strain (AID 173);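 further: 0% = growth of vehicle-only control cultures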; conditions: S. cerevisiae sgs1 mutant, active compounds read high
Method in brief: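 Strain with an altered DNA repair or cell cycle pathway exposed to compound. Growth then measured. Value = inhibition versus vehicle control.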

[15] = NCI Yeast Anticancer Drug Screen. Data for the mlh1 rad18 strain (AID 175); conditions: S. cerevisiae mlh1 rad18 strain growth inhibition, active compounds read high
Method in brief: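 A repair-deficient yeast strain is exposed to test compound, and growth is scored relative to vehicle-treated controls.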

[16] = NCI Yeast Anticancer Drug Screen. Data for the rad18 strain (AID 177); conditions: S. cerevisiae rad18 mutant growth inhibition, active compounds read high
Method in brief: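 DNA-repair-defective yeast; compound treatment; growth inhibition scored against vehicle.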

[17] = at 5.0 µM (retest, dose inferred, filed as 0.5)
[18] = at 50.0 µM (retest, dose inferred, filed as 5.0)

Measured: growth inhibition

COc1ccc(C(C)c2cc3c(cc2OC(C)O)OCO3)cc1 (stereo not drawn)
active: [1]; at 100.0 µM 89% | [2]; at 100.0 µM 88% | [4]; at 100.0 µM 95% | [5]; at 100.0 µM 96% | [6]; at 100.0 µM 87% | [13]; at 100.0 µM 92% | [14]; at 100.0 µM 92% | [16]; at 100.0 µM 90%
inactive: [1]; at 1.2 µM -2% | [1]; at 3.7 µM -3% | [1]; at 11.0 µM -1% | [1]; at 33.0 µM 1% | [2]; at 1.2 µM -2% | [2]; at 3.7 µM -3% | [2]; at 11.0 µM -4% | [2]; at 33.0 µM -4% | [3]; at 1.2 µM 0% | [3]; at 3.7 µM 15% | [3]; at 11.0 µM 15% | [3]; at 33.0 µM 33% | [3]; at 100.0 µM 36% | [4]; at 1.2 µM -3% | [4]; at 3.7 µM -2% | [4]; at 11.0 µM -3% | [4]; at 33.0 µM -2% | [5]; at 1.2 µM -6% | [5]; at 3.7 µM -46% | [5]; [17] 4% | [5]; at 11.0 µM 26% | [5]; at 33.0 µM 3% | [5]; [18] 11% | [5]; at 50.0 µM 18.8% | [6]; at 1.2 µM -3% | [6]; at 3.7 µM -2% | [6]; [17] 3% | [6]; at 11.0 µM -1% | [6]; at 33.0 µM -2% | [6]; [18] 31% | [6]; at 50.0 µM 0.2% | [7]; at 1.2 µM -1% | [7]; at 3.7 µM -2% | [7]; at 11.0 µM -1% | [7]; at 33.0 µM 4% | [7]; at 100.0 µM 69% | [8]; [17] 2% | [8]; [18] 37% | [8]; at 50.0 µM 58.5% | [9]; at 1.2 µM 4% | [9]; at 3.7 µM 1% | [9]; at 11.0 µM 2% | [9]; at 33.0 µM 1% | [9]; at 100.0 µM 38% | [10]; [17] 3% | [10]; [18] 1% | [10]; at 50.0 µM -31.5% | [11]; at 1.2 µM 0% | [11]; at 3.7 µM 6% | [11]; [17] 7% | [11]; at 11.0 µM 20% | [11]; at 33.0 µM 43% | [11]; [18] 52% | [11]; at 50.0 µM 25.4% | [11]; at 100.0 µM 64% | [12]; at 1.2 µM 3% | [12]; at 3.7 µM -1% | [12]; at 11.0 µM -2% | [12]; at 33.0 µM -2% | [12]; at 100.0 µM 32% | [13]; at 1.2 µM -2% | [13]; at 3.7 µM -3% | [13]; at 11.0 µM -1% | [13]; at 33.0 µM 1% | [14]; at 1.2 µM -3% | [14]; at 3.7 µM -1% | [14]; at 11.0 µM 5% | [14]; at 33.0 µM 25% | [15]; [17] -1% | [15]; [18] 52% | [15]; at 50.0 µM 50.6% | [16]; at 1.2 µM -2% | [16]; at 3.7 µM 4% | [16]; at 11.0 µM 7% | [16]; at 33.0 µM 18%
